Structures are written as SMILES. Values without a mark were called inactive. The call rests on the fitted dose curve.

Consider 39 compounds from PubChem BioAssay (NCATS).
Potency means the concentration at half of the fitted maximal effect.

For the assay, the target named is Glucocorticoid receptor (Homo sapiens) (UniProt P04150). The assay is described as follows: GR-EFC Redistribution (AID 451). Particulars: CHO-K1 GR-EFC translocation, beta-gal luminescence, 2 h. In a few lines: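 CHO-K1 cells stably expressing nuclear-localized β-gal enzyme acceptor and GR fused C-terminally to the enzyme donor fragment; ligand-driven nuclear translocation restores β-gal by complementation. Compounds titrated up to 46 uM final, 2 h at 37 °C; luminescence read.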
Chain of Glucocorticoid receptor (Homo sapiens) (P04150 whole entry, looked up, the tested form may be a part): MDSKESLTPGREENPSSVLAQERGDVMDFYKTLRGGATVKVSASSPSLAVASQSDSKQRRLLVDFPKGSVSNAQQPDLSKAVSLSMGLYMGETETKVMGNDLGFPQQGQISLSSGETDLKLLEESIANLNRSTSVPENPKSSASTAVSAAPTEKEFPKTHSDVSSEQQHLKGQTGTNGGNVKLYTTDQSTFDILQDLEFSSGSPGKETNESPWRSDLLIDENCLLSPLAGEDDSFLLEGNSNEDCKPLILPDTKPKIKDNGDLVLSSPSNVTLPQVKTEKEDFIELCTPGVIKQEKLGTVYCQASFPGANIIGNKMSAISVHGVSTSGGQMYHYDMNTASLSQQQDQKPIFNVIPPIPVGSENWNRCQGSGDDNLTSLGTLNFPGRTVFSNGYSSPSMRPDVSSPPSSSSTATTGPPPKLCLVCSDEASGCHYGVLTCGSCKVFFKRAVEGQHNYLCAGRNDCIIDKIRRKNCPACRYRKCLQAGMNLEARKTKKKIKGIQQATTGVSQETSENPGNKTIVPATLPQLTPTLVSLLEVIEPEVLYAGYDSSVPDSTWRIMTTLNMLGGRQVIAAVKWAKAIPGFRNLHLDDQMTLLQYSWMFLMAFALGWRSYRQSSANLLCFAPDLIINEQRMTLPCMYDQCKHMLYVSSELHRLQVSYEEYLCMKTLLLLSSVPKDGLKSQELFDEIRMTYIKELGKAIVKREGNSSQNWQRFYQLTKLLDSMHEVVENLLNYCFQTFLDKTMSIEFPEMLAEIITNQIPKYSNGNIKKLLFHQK
`Cc1noc(C)c1C(=O)N1CCC[C@@]2(CCN(C(=O)NC(C)C)C2)C1`: the Potency is more than 46 µM. For `COCC(=O)N1CCC2(CC1)CN(C(=O)Nc1cccc(C#N)c1)C2`, the Potency was more than 46 µM.

In the case of `Cc1noc(C)c1C(=O)N1CCC2(CCN(C(=O)NC(C)C)CC2)CC1`, the Potency is more than 46 µM.

Consider `O=C(Nc1ccccc1)N1CC[C@@]2(CCCN(C(=O)c3ccco3)C2)C1`, for which the Potency was more than 46 µM. For the compound `CC(=O)N1CCC2(CCCN(c3ccccn3)C2)CC1`, the Potency was more than 46 µM. `CC(=O)N1CCC2(CCN(Cc3ccncc3)CC2)CC1`: the Potency was more than 46 µM. Consider `O=C(Nc1cccc(F)c1)N1CCC2(CCNCC2)CC1`, for which the Potency is more than 46 µM. For the compound `COCC(=O)N1CCC2(CC1)CN(C(=O)Nc1cccc(F)c1)C2`, the Potency was more than 46 µM. In the case of `COCC(=O)N1CCC2(CC1)CN(Cc1cc(C(F)(F)F)cc(C(F)(F)F)c1)C2`, the Potency was more than 46 µM. For the compound `COCC(=O)N1CCC2(CCCN(C(=O)Nc3cccc(F)c3)C2)CC1`, the Potency was more than 46 µM. The value for `COCC(=O)N1CCC2(CC1)CN(C(=O)Nc1ccc(OC)cc1)C2` was more than 46 µM; that for `Cn1cccc1C(=O)N1CCC2(CC1)CN(C(=O)Nc1ccccc1)C2` was more than 46 µM; that for `COC(=O)N1CCC[C@@]2(CCN(C(=O)Nc3ccccc3)C2)C1` was more than 46 µM. `O=C(c1ccncc1)N1CCC2(CC1)CN(c1ncccn1)C2`: the Potency was more than 46 µM. On to `CC(C)NC(=O)N1CCC2(CC1)CCN(C(=O)c1ccco1)CC2`, for which the Potency is more than 46 µM. The value for `O=C(Nc1ccccc1)N1CC2(CCN(C(=O)c3ccco3)CC2)C1` was more than 46 µM. Regarding `COc1ccccc1CN1CCCC2(CCNCC2)C1`, the Potency was more than 46 µM. Regarding `COC(=O)N1CCC[C@@]2(CCN(c3ccccn3)C2)C1`, the Potency was more than 46 µM. On to `Cn1cccc1C(=O)N1CCC2(CCN(C(=O)Nc3cccc(F)c3)CC2)CC1`, for which the Potency is more than 46 µM.

Turning to `O=C(c1csnn1)N1CCC2(CC1)CN(Cc1cc(C(F)(F)F)cc(C(F)(F)F)c1)C2`, the Potency is more than 46 µM.

With `O=C(Nc1ccccc1)N1CCC2(CC1)CCN(C(=O)c1csnn1)CC2`, the Potency was more than 46 µM. On to `CN1CCC2(CC1)CCN(C(=O)c1cc(C(F)(F)F)cc(C(F)(F)F)c1)CC2`, for which the Potency is more than 46 µM. On to `CC(=O)N1CCC2(CCN(Cc3nccs3)CC2)CC1`, for which the Potency is more than 46 µM. With `COc1ccccc1CN1CCC2(CC1)CCN(C(C)=O)CC2`, the Potency is more than 46 µM.

Consider `CS(=O)(=O)N1CCC2(CCN(C(=O)Nc3cccc(C#N)c3)CC2)CC1`, for which the Potency was more than 46 µM. `COc1ccc(NC(=O)N2CCC3(CC2)CCN(C(=O)c2cnccn2)CC3)cc1`: the Potency was more than 46 µM. In the case of `O=C(c1ccco1)N1CCC2(CC1)CCN(c1ccccc1)CC2`, the Potency is more than 46 µM.

In the case of `COc1ccc(NC(=O)N2CC[C@@]3(CCCNC3)C2)cc1`, the Potency was more than 46 µM. The value for `Cc1noc(C)c1C(=O)N1CCC[C@@]2(CCN(c3ncccn3)C2)C1` was more than 46 µM. Regarding `COC(=O)N1CCC2(CC1)CN(C(=O)Nc1ccccc1)C2`, the Potency is more than 46 µM. As for `COCC(=O)N1CCC2(CC1)CCN(C(=O)Nc1cccc(F)c1)CC2`, the Potency was more than 46 µM. The value for `O=C(Nc1ccccc1)N1CCC2(CC1)CCN(C(=O)c1cnccn1)CC2` was more than 46 µM; that for `COC(=O)N1CCC2(CCN(Cc3nccs3)CC2)CC1` was more than 46 µM. With `COc1ccc(NC(=O)N2CC3(CCN(C(=O)c4ccco4)CC3)C2)cc1`, the Potency is more than 46 µM.

In the case of `COc1ccc(NC(=O)N2CC3(CCN(C(=O)c4c(C)noc4C)CC3)C2)cc1`, the Potency was more than 46 µM. For `CC(C)NC(=O)N1CC[C@@]2(CCCN(C(=O)c3cccn3C)C2)C1`, the Potency is more than 46 µM.

`FC(F)(F)c1cc(CN2CC3(CCNCC3)C2)cc(C(F)(F)F)c1`: the Potency is more than 46 µM. As to `O=C(Nc1cccc(F)c1)N1CC2(CCN(S(=O)(=O)c3ccccc3)CC2)C1`, the Potency was more than 46 µM.

For the compound `COCC(=O)N1CCC[C@@]2(CCN(c3ncccn3)C2)C1`, the Potency is more than 46 µM.
